Pf growth 96h = inhibits malaria parasite growth, 96 h. P. falciparum luciferase reporter growth, 96 h. Potency, µM (highest dose often 28.7 µM), for the others: at the highest dose activity change, negative = inhibition, usual class: inhibitors. actives 6.9% (n = 320,000). AID 504834; note: potency is the fitted concentration of half-maximal effect; % is set by controls: 0 for no effect and ±100 for the full control effect
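Erythrocytes infected with luciferase-expressing P. falciparum were dispensed at 2% hematocrit and 0.05% parasitemia (final), then incubated with compounds 96 hours at 37 C in 5% CO2. Luminescence after detection reagent addition reported growth.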
Pf growth 48h = P. falciparum growth inhibition at 48 hours (one generation); P. falciparum luciferase growth in erythrocytes, 48 h; Potency, µM (titrated, usually from 28.7 µM), for the others: top-dose activity change, negative = inhibition, most hits filed as inhibitors; actives 5.9% (n = 310,000); AID 504832; note: potency is the fitted concentration of half-maximal effect; % is set by controls: 0 for no effect and ±100 for the full control effect
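Compounds are pin-transferred into medium, infected erythrocytes (2% hematocrit, 0.1% parasitemia final) are added, and plates sit one parasite generation at 37 C in 5% CO2. Detection reagent is then added and luminescence measured.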
CHX counter = affects cycloheximide protein synthesis inhibition readout, counter-screen; cell reporter, cycloheximide protein synthesis inhibition counterscreen; max response, %; actives 12% (n = 300,000); in the data active = max response mostly above about 13%, no sharp cut-off; inactive = mostly below about 14%; note: read at 38.3 µM for the half of the compounds with a filed dose; 0% is about no effect
Shiga toxin inh = inhibitors of Shiga toxin in Vero cells; Vero cells, Shiga toxin protein synthesis inhibition reporter; inhibition, % at 38.7 µM; actives 9.2% (n = 290,000); AID 2315; in the data active = inhibition mostly above about 28%, no sharp cut-off; inactive = mostly below about 43%; note: 0% is about no effect
An asterisk follows results filed as active; i = inactive; u = inconclusive; x = no result shown; [ ] = another dose, or the depositor's remark. The list is not random: actives were taken first. Their share in the collection is about 21%. Unless noted, calls come from the whole dose curve; as a rule, active = well fitted inhibition curve with a large enough effect; inconclusive = small, poorly fitted or top-dose-only effect, or another doubt; inactive = no such curve, though single readings can be large or run the other way.

SMILES | Pf growth 96h | Pf growth 48h | CHX counter | Shiga toxin inh
O=C(COc1ccccc1Cl)Nc1cc(NC(=O)COc2ccccc2Cl)cc(C(=O)O)c1 | 159.1% | 21.2% | -1.1 | -8.9
O=C(Nc1ccccc1)OC1CC2CC1C1CCCC21 (stereo not drawn) | 34.5% | 142.9% | 51.5* | 93.8*
COC(=O)c1ccc(C23CC4(C2)[C@H](CN(Cc2ccc(C(F)(F)F)cc2)[C@@H]4c2ccccc2)C3c2ccccc2)cc1 (stereo partly drawn) | u | u | 3.8 | -4.5
NS(=O)(=O)c1cccc(NS(=O)(=O)c2ccc(/C=C/C(=O)OCC(=O)c3ccccc3)cc2)c1 | u | -10.3% | -2.3 | 7.5
COc1ccc(Cl)cc1S(=O)(=O)Nc1ccc2c(c1)n(C)c(=O)n2C | 20.2% | -24.0% | -1.3 | -5.1
CCn1ncc(C(=O)Nc2cc(C)on2)c1C | 212.5% | 95.3% | 47.3* | 38.0
O=C(Nc1ccc2c(c1)OCO2)c1ccc(N2CCCC2)c([N+](=O)[O-])c1 | u | 1.1% | 34.4* | 29.2
O=C(O)c1ccc(Cl)c(S(=O)(=O)Nc2ccc(OCc3ccccc3)cc2)c1 | 39.8% | 16.7% | 23.4* | 61.9*
COCCNC(=S)N/N=C(\C)c1ccc2cc(OC)ccc2c1 | u | u | -1.8 | -7.1
CC(=O)N=C(N)Sc1nc2ccccc2[nH]1 | i | i | 48.2* | 67.3*
COc1cc(-c2noc(C)c2C(=O)NCCc2c[nH]c3ccccc23)cc(OC)c1OC | 14.7µM* | u | -2.2 | -4.4
O=C(c1cccs1)N1CCC(c2ccccc2)C1 (stereo not drawn) | 4.3% | 64.6% | 41.2* | 97.1*
CC(C)(C)C(=O)Nc1nc2c(c(=O)[nH]1)CCCC2 | 27.8% | 9.28µM* | 13.4 | -1.5
COc1cccc(-c2nc(-c3ccncc3)no2)c1 | 220.3% | 98.3% | 35.2* | 121.2*
O=C(Nc1ccc(CN2CCCCC2)cc1)c1sc2ccccc2c1Cl | u | 61.8% | 22.7* | 36.7
COc1ccc(OCCOC(=O)c2ccc(-n3cnnn3)cc2)cc1 | u | x | -1.8 | -11.9
CN1CCN(c2ccc(NC(=S)NC(=O)/C=C/c3ccco3)cc2)CC1 | 49.0% | u | 44.4* | 105.6*
Cc1cc(C(=O)COC(=O)c2ccc(O)cc2)c(C)n1CC(F)(F)F | 402.7% | 215.0% | x | x
Cc1ccc(NC(=O)NC2C(NC(=O)Nc3ccc(C)cc3)N(C)C(=O)N2C)cc1 (stereo not drawn) | x | 1.8% | -0.4 | 18.3
Cc1cccc(N2CCN(C(=O)C3CCN(S(=O)(=O)c4c(C)noc4C)CC3)CC2)c1C | u | u | -1.6 | -3.7
CCCc1cc(=O)[nH]c(SCC(=O)NC(=O)OCC)n1 | 23.8% | x | -2.1 | -5.0
Cc1cc(C)cc(Cn2ncc(Cl)c(Cl)c2=O)c1 | -26.7% | 12.2% | 35.7* | 35.3
O=C(CNCc1cccs1)Nc1ccc(N2CCCCCC2)cc1 | 13.3% | -29.9% | 26.7* | 60.1*
CCN(CC)C(=O)Nc1ccc(C(=O)OC)cc1 | 98.9% | x | 16.4* | 12.9
Cc1oncc1-c1csc(-c2ccccc2)n1 | 112.7% | 54.3% | 51.1* | 63.9*
SMILES | Pf growth 96h | Pf growth 48h | CHX counter | Shiga toxin inh
COc1ccc([C@H]2CC(=O)C=C(c3cccc4c3Oc3ccccc3S4)C2)cc1 | u | -1.6% | x | x
CCc1ccc(NC(=O)C(=O)N/N=C(\C)CC(=O)Nc2ccc(OC)cc2)cc1 | 1.9% | 66.1% | 1.8 | 20.9
COC(=O)c1cc2ccccc2c(-c2c(OC)c(C(=O)OC)cc3ccccc23)c1OC | 11.7µM* | u | 12.2 | -7.6
CCCN(CC(=O)Nc1ccccc1C)CC(=O)Nc1ccc(Br)cc1F | -23.3% | u | -0.7 | -1.6
O=C(COc1ccc(Br)cc1)Nc1ccccc1C(=O)NC1CC1 | -9.5% | u | x | x
COc1ccc(S(=O)(=O)N2CCOCC2)cc1NC(=O)CCc1c[nH]c2ccccc12 | -24.9% | u | 0.8 | -8.6
O=c1[nH]c(NCc2ccccc2)nc2c1CCC2 | 14.7µM* | -20.5% | 6.8 | -21.0
O=C(O)c1ccc(-c2nc(-c3ccccc3)cs2)cc1 | i | 160.0% | 37.4* | 41.4*
Cc1nc2scc(-c3ccccc3)c2c(=O)n1N=C1C=CC(=O)C=C1 | 0.7% | 54.2% | 25.1* | 48.7*
Cc1ccc(C)c(NC(=O)Cc2ccc(S(=O)(=O)N3CCCCC3)s2)c1 | u | -26.9% | -2.8 | -1.8
N=C(N)SCc1ccc(Cl)cc1Cl | 10.4µM* | u | 3.0 | -12.5
COc1cc2c(cc1OC)C(C(=O)Nc1cccc(C)n1)C(c1cccnc1)N(C)C2=O (stereo not drawn) | 17.7% | -0.8% | -2.9 | -16.1
O=C1Nc2ccccc2Nc2ncccc21 | -1.6% | u | -3.5 | -7.1
O=C(O)c1ccccc1Nc1ccccc1C(=O)O | 25.3% | -5.1% | 1.5 | -8.0
CCOc1ccccc1-n1nnnc1SC(C)C(=O)OC (stereo not drawn) | -11.3% | 13.4% | 4.1 | -12.9
Cc1ccc(O)c(-c2cc(-c3cccc(Br)c3)n[nH]2)c1 | 81.3% | 10.8% | 45.1* | 97.6*
CCOc1ccc(N2CC(C(=O)Nc3ccc(S(=O)(=O)Nc4nccs4)cc3)CC2=O)cc1 (stereo not drawn) | 7.6% | -6.9% | -12.7 | -5.9
CCCC(=O)Nc1ccc2c(c1)nc(CCN1CCCCC1)n2C | 66.3% | 0.3% | -0.8 | -9.8
COc1ccc(C(O)(C(C)C)C(CN2CCOCC2)c2ccccc2)cc1 (stereo not drawn) | 0.0% | u | -4.1 | -1.6
O=C(O)c1cc(N2N=C(C(F)(F)F)/C(=C/C=C/c3ccco3)C2=O)ccc1Cl | u | 41.9% | -1.7 | 24.2
COc1ccc(C2C(C(=O)O)CC(=O)N2c2ccc(OC)cc2)cc1 (stereo not drawn) | u | 3.8% | -1.3 | 0.8
O=C(O)c1ccc(/C=C2\SC(=Nc3ccccc3)N(c3ccccc3)C2=O)cc1 | 0.294µM* | -13.6% | 2.5 | -16.6
O=C(CC1N=C2c3ccccc3N=C(SCc3ccc(F)cc3)N2C1=O)NCc1ccco1 (stereo not drawn) | 13.1µM* | 0.738µM* | 32.7* | 30.3*
COC(=O)c1c(NC(=O)Cc2ccc(OC)c(S(=O)(=O)N3CCOCC3)c2)sc(C)c1C | u | 13.1µM* | x | x
CN1C2C=C3C(C#N)=C(N)C(C#N)(C#N)[C@@H](c4ccc(Cl)cc4)[C@@H]3C1CC2 (stereo partly drawn) | u | u | -4.0 | -1.5
SMILES | Pf growth 96h | Pf growth 48h | CHX counter | Shiga toxin inh
Cc1cc(Nc2cccc(Cl)c2Cl)n2ncnc2n1 | u | -2.2% | -2.1 | 3.1
Cc1ccc(-c2c[n+](Cc3cccc(Cl)c3)c3n2CCC3)cc1 | u | u | -3.9 | 2.5
CCc1cccc(NC(=O)c2cnn(-c3ccccc3)c2C)c1 | 89.5% | 94.2% | 44.9* | 136.5*
O=C(Nc1ccc(NC(=O)c2ccncc2)cc1)c1ccncc1 | 40.5% | 50.1% | -4.4 | -7.9
Cc1ccc(Cn2ccc(NC(=O)c3cc(-c4cccs4)on3)n2)cc1 | u | 10.4µM* | -2.6 | -3.7
Cc1ccc(C(=O)O)cc1NS(=O)(=O)c1ccc2c(c1)oc(=O)n2C | 33.5% | 19.5% | 10.8 | 28.4

Bioassay records as filed in PubChem.
